Sampled rows, rich in hits. Any-hit rate of the full collection: about 0.44%.
RmlCD inh mix = RmlC and RmlD coupled enzyme inhibitors, primary screen, biochemical, 384-well, compound mixtures, retest; inhibition, % at 5.5 µM; 110,000 tested, 0.39% active; AID 1532, 2009; RmlC/RmlD coupled enzyme inhibition, 384-well mixture HTS; in the data active = inhibition above about 30%, passing the limit was not always enough; inconclusive = no clear call, values can overlap the other calls
YopH inh = YopH tyrosine phosphatase inhibitors, primary screen, biochemical, fluorescence Ex485/Em525 | 140,000 tested, 0.16% active | inhibition, % (test concentration not listed) | AID 898, 2007; in the data active = inhibition above about 50%
RmlCD artifact = counter-screen for RmlC/RmlD inhibitors: fluorescence artifact, dose response, artefact control, biochemical. 360 tested, 96% active. calls only. shares compounds with RmlCD inh mix. RmlC/RmlD assay fluorescence artifact counter-screen; call rule not given here;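 note: compound alone with no enzyme and no substrates present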
Active calls of the source: *.

Screening NC(=O)C1(N2CCCCC2)CCN(C(=S)Nc2cccc(Cl)c2)CC1 returned YopH inh -1.
`COc1cc2cc(CN(Cc3ccc4c(c3)OCO4)C(=O)c3ccco3)c(=O)[nH]c2cc1OC` gave RmlCD inh mix 46*, YopH inh -15 and RmlCD artifact active.
For CCOc1ccc(NS(=O)(=O)c2ccc(NC(=O)C3CCCO3)cc2)cc1 (centres undefined) the results were RmlCD inh mix -8 and YopH inh -17.
`COc1ccc(C2(CNC(=O)Cc3ccc(OC)c(OC)c3)CCOCC2)cc1` gave RmlCD inh mix -10 and YopH inh 16.
`CCN(CC)S(=O)(=O)c1cccc(C(=O)N[C@H](C(=O)OCC(=O)NC(=O)NC)C(C)C)c1` gave RmlCD inh mix -24 and YopH inh -110.
`O=c1c(-c2ccc3c(c2)OCCO3)coc2c(CN3CCOCC3)c(O)ccc12` gave RmlCD inh mix 13 and YopH inh -35.
Screening COc1ccc(C)cc1NC(=O)c1cnc2n(c1=O)CCS2 returned RmlCD inh mix 7 and YopH inh -13.
CC(=O)C(CC(=O)N1CCCc2ccccc21)C(=O)Nc1ccc(F)cc1 (centres undefined) was read as RmlCD inh mix -14 and YopH inh -11.
O=C(NCCN1CCOCC1)c1ccc(=O)oc1 was read as RmlCD inh mix 43*, YopH inh -7 and RmlCD artifact active.
O=C(COC(=O)c1oc2ccccc2c1COc1ccccc1)NCCN1C(=O)CSC1=O was read as YopH inh -22.
For O=C(COc1ccc(C(=O)c2ccccc2)cc1)NCC1CCCCC1 the results were YopH inh -22.
For COC(=O)[C@H]1C[C@@H]1[C@H](NC(=O)c1cccnc1)c1ccccc1 the results were RmlCD inh mix 0.
`Nc1nc(N)c2nc(-c3ccccc3)c(N)nc2n1` gave RmlCD inh mix 119*, YopH inh -25 and RmlCD artifact active.
`COc1cccc(SCc2noc(C(=O)NCCC(C)C)c2C(=O)NCCC(C)C)c1` gave RmlCD inh mix -18.
`C/C(=N\NC(=O)C(C)Nc1cccc(Cl)c1)c1ccc([N+](=O)[O-])cc1` (centres undefined) gave YopH inh -8.
Screening Cc1cc(=O)oc2cc(O)ccc12 returned RmlCD inh mix 84* and RmlCD artifact active.
For O=C(OCc1ccccc1)C1CCCN1C(=O)c1ccccc1[N+](=O)[O-] (centres undefined) the results were RmlCD inh mix -11 and YopH inh 7.
`CCCCCn1c(=NC(C)=O)c(C#N)cc2c(=O)n3ccccc3nc21` gave YopH inh -24.
For CC1(c2nnc(Cc3ccccc3)o2)CC(c2ccc(F)cc2)=NO1 (centres undefined) the results were RmlCD inh mix -15.
Screening CC(C)(C)SCCNC(=O)c1ccc(Cl)c([N+](=O)[O-])c1 returned YopH inh -28.
For Cc1ccc2[nH]c(=O)c(COC(=O)c3cccs3)cc2c1 the results were YopH inh -18.
Screening COCC(=O)Nc1ccc(-c2cn3cccnc3n2)cc1 returned RmlCD inh mix 96*, YopH inh -50 and RmlCD artifact active.
`COCCCNC(=O)c1cc2c(=O)n3cccc(C)c3nc2n(C(C)C)c1=N` gave RmlCD inh mix 64*, YopH inh -25 and RmlCD artifact active.
CCOc1cc(-c2nc3ccccn3c2NCC2CCCO2)ccc1O (centres undefined) was read as RmlCD inh mix 14 and YopH inh -14.
Screening C/C(=N\OCC(=O)Nc1c(C)cc(C)cc1C)c1ccc2c(c1)OCCO2 returned YopH inh -11.
For COc1cccc(-n2nnnc2SCC(=O)c2ccc(NC(C)=O)cc2)c1 the results were RmlCD inh mix 23 and YopH inh -46.
O=C(NCCN1CCOCC1)c1ccc(F)cc1 was read as RmlCD inh mix -2 and YopH inh -3.
Screening CCCOc1ccc2c(C)c(CC(=O)OC)c(=O)oc2c1 returned RmlCD inh mix -9 and YopH inh -8.
CCc1cc(=O)oc2c(C)c(O)c(CN(C)C)cc12 was read as RmlCD inh mix 82*, YopH inh -1 and RmlCD artifact active.
Screening CC1=NNC(=O)C1C(c1ccccc1)C(C#N)C#N (centres undefined) returned RmlCD inh mix -8 and YopH inh -2.
COc1ccccc1-c1c(C)oc2c(CN3CCN(CCO)CC3)c(O)ccc2c1=O was read as YopH inh -37 and RmlCD artifact inactive.
